Screening data deposited in PubChem BioAssay by several laboratories.
Shown are actives, neighbours in structure and some others; about 4.2% of the full set was active somewhere.
DAX1 StAR inh – DAX1 (NR0B1) inhibition, primary screen; HEK293T StAR-luciferase reporter, SF-1/DAX-1 repression relief; inhibition, % at 6.8 µM; 1.1% of 370,000 active; AID 652010;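 active = inhibition above the mean over all tested compounds plus 3 SD, cut at about 3.6% in these data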;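 also: 0% = DAX-1 cells with DMSO and 100% = cells lacking DAX-1 with DMSO; higher inhibition means more luminescence from relief of DAX-1 repression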
ssDAF12 agonist – activators of S. stercoralis DAF-12 nuclear receptor; HEK293 ssDAF-12/GRIP1 lit1-tk-luc reporter, luminescence; % of 3 µM dafachronic acid response; AID 652126; activation, % at 6.8 µM; 1% of 370,000 active;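 active = activation above the mean over all tested compounds plus 3 SD, cut at about 0.9% in these data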;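 also: 0% = DMSO-only wells and 100% = 3 µM delta7-dafachronic acid wells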
hcDAF12 agonist – activators of H. contortus DAF-12 nuclear receptor; AID 652067; HEK293 hcDAF-12 lit1-tk-luc reporter, luminescence; 0% DMSO, 100% Δ7-dafachronic acid; activation, % at 6.8 µM; 1.4% of 370,000 active;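 active = activation above the mean of all tested compounds plus 3 SD, cut at about 5.5% in these data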;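 also: 100% = response to 3 µM Δ7-dafachronic acid high control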
Wnt bcat act – activators of Wnt/beta-catenin signaling; Wnt/beta-catenin reporter cell assay, activator, plate reader; activation, % at 9.35 µM; 1.2% of 300,000 active; AID 743398; in the data active = activation above about 30%, passing the limit was not always enough; inconclusive = no clear call, values can overlap the other calls;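 also: 0% = neutral control wells and 100% = positive control wells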
esBAF inh – SWI/SNF esBAF complex inhibition; mouse ES cells, Bmi1-luciferase knock-in reporter, 24 h; 100% = twice the neutral-well signal; reporter increase, % at 12.5 µM; 2% of 350,000 active; AID 602393; in the data active = activation above about 40%; inconclusive = no clear call, values can overlap the other calls;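 also: 0% = median of the plate's neutral control wells and 100% = double that signal; a rise in the Bmi1 reporter signal indicates esBAF inhibition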
hgDAF12 agonist – activates the H. glycines DAF-12 receptor ligand-binding domain | HEK293 GAL4-hgDAF12 UAS-luciferase reporter, agonist luminescence; normalized to butyrate control | activation, % at 6.8 µM | 1.8% of 370,000 active;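 active = activation above a cutoff set at the mean of all screened compounds plus 3 SD, cut at about 10% in these data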;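 also: 0% = DMSO wells and 100% = sodium butyrate wells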
An asterisk follows results filed as active; ? = inconclusive; . = not tested or not shown.

SMILES	DAX1 StAR inh	ssDAF12 agonist	hcDAF12 agonist	Wnt bcat act	esBAF inh	hgDAF12 agonist
Cc1cc(OCC(=O)NCC2CCC(C(=O)O)CC2)c2c(C)c(Cc3ccccc3)c(=O)oc2c1 (stereo not given)	1	-2	-3	-1	0	-1
CS(=O)(=O)N1CCc2cc(C(=O)Nc3ccc(Br)cc3)ccc21	0	-1	0	-2	48*	-1
Cc1c(Cl)cccc1NC(=O)CN1CCN(CCO)CC1	0	-1	-2	.	.	-2
O=C(CSc1ccc2nnc(CCNC(=O)c3ccccc3)n2n1)NCc1ccco1	3.9*	0	-1	2	2	-1
Cc1c(Cl)cccc1NC(=O)c1cccc(OC(F)F)c1	1	-1	0	7	50*	2
CC(=O)Oc1cccc(C(=O)Nc2ccc(NC(=O)c3cccs3)cc2)c1	4.5*	0	0	27	.	5
CC[n+]1c(/C=C/c2ccc(OC(C)=O)c(OC)c2)ccc2ccccc21	2	0	-1	17	83*	6
CC(C)NC(=O)Nc1ccc2c(c1)C(=O)N([C@H](C)CO)C[C@@H](C)[C@@H](CN(C)C(=O)C1CCCCC1)OCCCC[C@H](C)O2	.	.	.	.	4	.
Cc1ccccc1S(=O)(=O)N1C[C@@H](O)COC[C@@H]2O[C@@H](CC(=O)NCc3ccccc3Cl)CC[C@H]21	.	.	.	.	3	.
O=C1NC(Cc2c[nH]c3ccccc23)C(=O)N1Cc1ccccc1 (stereo not given)	-1	-1	0	-8	-1	0
O=C(O)CC1=C(O)C(=O)N(c2ccccc2)C1c1ccc(Br)cc1 (stereo not given)	0	-1	0	.	6	0
COc1nc(NCCO)nc(Nc2ccc([N+](=O)[O-])cc2)n1	-1	-1	-1	.	.	2
O=S(=O)(c1cccs1)N1CN(Cc2ccco2)c2nc3ccccc3nc21	-1	0.9*	0	7	18	2
CNC(=O)C[C@H]1CC[C@H]2[C@@H](COc3ccc(NC(=O)c4ccc(C#N)cc4)cc3C(=O)N2C)O1	.	.	.	.	0	.
CC(C)CCN1CCC(CN2C(=O)C(=O)NC[C@@H]2CC(C)C)CC1	-1	-1	-1	-2	-5	1
Cn1nnc(-c2ccc(OCc3ccccc3F)cc2)n1	3.8*	1.0*	2	38*	3	9
COc1ccc(S(=O)(=O)Nc2cccc3c2O[C@H](CN(C)CC2CC2)[C@@H](C)CN([C@@H](C)CO)C3=O)cc1	.	.	.	.	-2	.
CO[C@@H]1CN(C)C(=O)c2cc(NC(=O)C3CC3)ccc2OC[C@@H](C)N(C(=O)Nc2ccc(C(F)(F)F)cc2)C[C@H]1C	.	.	.	.	11	.
CC1CCCN(C(=O)CSc2nnc(-c3cccs3)o2)C1 (stereo not given)	2	-1	3	13	15	12*
Cc1cc(C(=O)Cn2nc(C(=O)O)c3ccccc3c2=O)c(C)n1CC(F)(F)F	2	-1	2	-2	44*	2
Cc1ccc2nc(-c3ccc(SCC(=O)Nc4nc(C)cs4)nc3)[nH]c2c1	2	0	5	.	.	8
Cc1c(C(=O)OCC(=O)NC(C)c2ccccc2)oc2ccccc12 (stereo not given)	2	1	5.7*	-2	12	1
CN(C)C(=O)C[C@@H]1C[C@@H]2c3cc(NC(=O)Nc4ccccc4)ccc3O[C@@H]2[C@@H](CO)O1	.	.	.	.	5	.
O=C(Nc1cccc(C(F)(F)F)c1)c1csc(COCCO)n1	0	-2	-1	4	1	3
O=C(C[C@H]1CC[C@@H](NC(=O)C2CC2)[C@H](CO)O1)NC1CCC1	.	.	.	.	3	.
SMILES	DAX1 StAR inh	ssDAF12 agonist	hcDAF12 agonist	Wnt bcat act	esBAF inh	hgDAF12 agonist
CCOC(=O)N1CCN(S(=O)(=O)c2ccc(C(=O)N(CCCN(C)C)c3nc4ccc(OC)cc4s3)cc2)CC1	3.6*	0	2	-1	-11	-1
CN1C(=O)c2cc(NC(=O)C3CCOCC3)ccc2OC[C@@H]2O[C@@H](CC(=O)NCc3ccc4c(c3)OCO4)CC[C@H]21	.	.	.	.	4	.
O=C(Nc1ccc2c(c1)OCO2)c1c(Cl)nc2sccn12	2	0	5.9*	.	49*	9
CN1C(=O)c2cc(NC(=O)C3CCCC3)ccc2OC[C@H]2O[C@@H](CC(=O)NCC(F)(F)F)CC[C@@H]21	.	.	.	.	-5	.
COc1ccc(/C(O)=C2/C(=O)C(=O)N(c3ccccn3)C2c2ccc(OC)cc2)cc1 (stereo not given)	0	-1	2	3	1	-2
Cc1cccc(C)c1NC(=O)N1CCN(c2nc3ccccc3s2)CC1	-3	-3	-5	2	48*	-8
COc1cc(C(=O)NCCC(=O)NC2CCCCCCC2)cc(OC)c1OC	0	-1	-2	.	-4	-2
C[C@H]1CN([C@@H](C)CO)C(=O)c2cccc(NS(=O)(=O)c3ccc(Cl)cc3)c2O[C@@H]1CN(C)Cc1ccccc1	.	.	.	.	-3	.
Cc1cc(NC2CCCC2)n2ncc(-c3ccccc3)c2n1	-1	-2	-4	0	-45	-12
Oc1ccc(Nc2nc(-c3ccc(O)cc3)cs2)cc1	-1	-1	-2	.	.	2
O=C(Nc1ccc(N2CCOCC2)c(Cl)c1)c1ccc(Cl)cc1	0	-1	0	19	45*	0
O=Cc1c(-c2ccc(F)cc2)nc2ccccn12	0	-1	-2	3	9	-1
C[C@@H]1CCCCO[C@H](CN(C)S(C)(=O)=O)[C@@H](C)CN([C@H](C)CO)C(=O)c2cc(NC(=O)CCC(F)(F)F)ccc2O1	.	.	.	.	1	.
CCOc1cc(/C=C(/C#N)c2nc3ccccc3[nH]2)ccc1Oc1ccc([N+](=O)[O-])cn1	-1	-1	5.8*	-2	13	5
CCOC(=O)C1CCCN(CC(=O)c2c[nH]c3ccc(C)cc23)C1 (stereo not given)	0	1.3*	2	0	.	2
O=C(NC1CCCc2ccccc21)C1CCN(c2c3c(nc4ncnn24)CCC3)CC1 (stereo not given)	0	1.1*	-1	-2	3	0
Nc1ccc(C(=O)OCc2nc3ccccc3[nH]2)cc1	0	-1	-1	.	55*	-3
C[C@@H]1CN([C@H](C)CO)S(=O)(=O)c2ccc(C3=CCCC3)cc2O[C@H]1CN(C)C(=O)C1CCC1	.	.	.	.	-4	.
CN(C)c1ccc(/C=C2/NC(=O)NC2=O)cc1	1	-1	3	18	.	11*
Cc1ccc(-c2nc(-c3cccnc3)no2)c(C)c1	2	0	3	.	44*	10
C[C@H](CO)N1C[C@H](C)[C@H](CN(C)C(=O)Nc2cccc3ccccc23)OCCCC[C@H](C)Oc2ccc(NS(=O)(=O)c3ccc(Cl)cc3)cc2C1=O	.	.	.	.	7	.
O=C(c1cc2ccccc2oc1=O)N(Cc1ccccc1F)C1CCS(=O)(=O)C1 (stereo not given)	2	-1	5.8*	7	?	5
COC(=O)C[C@@H]1CC[C@@H]2[C@@H](COc3ccc(NC(=O)C4CC4)cc3C(=O)N2C)O1	.	.	.	.	4	.
CC(C)NC(=O)Nc1ccc2c(c1)CC(=O)N([C@@H](C)CO)C[C@@H](C)[C@H](CN(C)C(=O)NC(C)C)O2	.	.	.	.	1	.
